From PubChem BioAssay (NCI)
Compounds without any hit were thinned out: in the full panel of roughly 79,000, 15% have a hit. Calls of active or inactive are those of the source. No stated cut-off is given here; in the data, active means growth inhibition above about 70%; inactive means the rest.

Assay: NCI Yeast Anticancer Drug Screen. Data for the rad18 strain (AID 177)
Conditions: S. cerevisiae rad18 mutant growth inhibition, hits give high values
Method: Growth inhibition of yeast strains with defined genetic alterations is measured as a screen for potential anti-cancer activity. Selected strains with alterations in DNA damage repair or cell cycle control were exposed to compounds and growth inhibition was measured relative to vehicle treated controls. The strain used in this assay is rad18

Measured: growth inhibition

O=C1NC(SSC2=NNC3(C(=O)N2)c2ccccc2-c2ccccc23)=NNC12c1ccccc1-c1ccccc12
inactive: at 1.2 µM 0% | at 3.7 µM 3% | at 11.0 µM 5% | at 33.0 µM 5% | at 100.0 µM 9%

CC(=O)OC1CCC2(C)C(=CC(C3C=C4CC(OC(C)=O)CCC4(C)C4=C3C3CC5OC6(CCC(C)CO6)C(C)C5C3(C)CC4)C3=C2CCC2(C)C3CC3OC4(CCC(C)CO4)C(C)C32)C1 (stereo not given)
inactive: at 1.2 µM -1% | at 3.7 µM -3% | at 11.0 µM -3% | at 33.0 µM 8% | at 100.0 µM 51%

O=C(COC(=O)c1ccccc1)c1ccc(Br)cc1
active: at 33.0 µM 99% | at 100.0 µM 98%
inactive: at 1.2 µM 15% | at 3.7 µM 17% | at 11.0 µM 37%

O=C(NCCCl)Sc1ccc(Cl)cc1
inactive: at 1.2 µM 0% | at 3.7 µM 3% | at 11.0 µM 5% | at 33.0 µM 44%
active: at 100.0 µM 93%

O=C(/C=C\c1cccc(C(F)(F)F)c1)c1ccccc1
inactive: at 1.2 µM 0% | at 3.7 µM 1% | at 11.0 µM 7% | at 33.0 µM 22% | at 100.0 µM 57%

Cc1ccc2c3ccc4c(c3n(C)c2c1)C(=O)C=CC4=O
active: at 100.0 µM 82%
inactive: at 1.2 µM 4% | at 3.7 µM 14% | at 11.0 µM 15% | at 33.0 µM 39%

CCN(CC)Cc1cc(Nc2c3ccccc3nc3c2[nH]c2ccccc23)cc(CN(CC)CC)c1O
inactive: at 1.2 µM 16% | at 3.7 µM 9% | at 11.0 µM -2% | at 33.0 µM -11% | at 100.0 µM -7%

NC1=NNC2(C(N)=N1)c1ccccc1-c1ccccc12
active: at 100.0 µM 97%
inactive: at 1.2 µM -4% | at 3.7 µM -5% | at 11.0 µM -17% | at 33.0 µM 18%
